Assay [1] in a line: NCI Yeast Anticancer Drug Screen. Data for the rad50 strain (AID 155).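 Also: 0% = growth of vehicle-only cultures of the same strain.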 To be noted: S. cerevisiae rad50 strain growth inhibition; at 50.0 µM; stronger effect = higher value. In short, it runs like this:
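Relative growth inhibition (compound vs vehicle) was measured in yeast with a defined repair-gene alteration.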

The nature of assay [2]: NCI Yeast Anticancer Drug Screen. Data for the mec2-1 strain (AID 157). The conditions noted are these: S. cerevisiae mec2-1 strain, at 50.0 µM, stronger effect = higher value. The method in brief:
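Strain: mec2-1 (DNA repair/cell cycle alteration). Compound exposure, then growth measured; inhibition expressed relative to vehicle.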

Assay [3] is described as follows: NCI Yeast Anticancer Drug Screen. Data for the sgs1 mgt1 strain (AID 161).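 Also: 0% = growth of cultures given vehicle only.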 To be noted: S. cerevisiae sgs1 mgt1 strain, at 50.0 µM, stronger effect = higher value. In short, it runs like this: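 Test agents were incubated with a DNA-repair-mutant yeast strain. Growth was then read and compared against vehicle-treated controls.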
Assay [4] is described as follows: NCI Yeast Anticancer Drug Screen. Data for the cln2 rad14 strain (AID 165).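 Also: 0% = growth equal to vehicle treated cultures.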 The conditions noted are these: S. cerevisiae cln2 rad14 strain, at 50.0 µM, stronger effect = higher value. The method in brief:
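Compounds are applied to the cln2 rad14 yeast strain, and growth is then compared with that of vehicle-treated cultures to give inhibition.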

Assay [5] in a line: NCI Yeast Anticancer Drug Screen. Data for the bub3 strain (AID 167). The conditions noted are these: S. cerevisiae bub3 mutant strain, at 50.0 µM, stronger effect = higher value. The method in brief:
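Screening used yeast with an engineered genetic alteration affecting cell cycle control. Compound-exposed cultures were compared with vehicle cultures, and reduced growth was taken as inhibition.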

A short description of assay [6]: NCI Yeast Anticancer Drug Screen. Data for the mlh1 rad18 strain (AID 175). To be noted: S. cerevisiae mlh1 rad18 strain growth inhibition; at 50.0 µM; stronger effect = higher value. In short, it runs like this:
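Read-out is yeast growth inhibition, calculated against vehicle-only controls. The compound was applied to a strain engineered with DNA damage repair alterations.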

About 79,000 compounds went through this panel and 15% of them were active in at least one assay; those are over-represented in the sample as a whole. A number with no mark means an inactive call. The source made the active and inactive calls. Rule as the data show it: active = growth inhibition above about 70%; inactive = the rest.

For the compound `c1ccc([P+](CC[P+](c2ccccc2)(c2ccccc2)c2ccccc2)(c2ccccc2)c2ccccc2)cc1`, the growth inhibition was -11.7% in assay [1]; -15.6% in assay [2]; -1.45% in assay [3]; -31.8% in assay [4]; -12.4% in assay [5]; -16.4% in assay [6].

Consider `OC12c3ccccc3C1CCCCCCCCCC21OCCO1` (configuration not stated), for which the growth inhibition in assay [1] is -21.5%; in assay [2], -2.45%; in assay [3], -40.6%; in assay [4] it was 5.05%; in assay [5], -19.1%; in assay [6] it was -27.8%.

With `CCCC(=O)Nc1cc(C(=O)O)cc([N+](=O)[O-])c1`, the growth inhibition is 2.05% in assay [1]; -15.6% in assay [2]; 4.8% in assay [3]; -26.2% in assay [4]; 22.5% in assay [5]; -4.45% in assay [6].

Turning to `CC(=O)Oc1cc2c(cc1OC(C)=O)C1(C)CCC2(C)c2cc(OC(C)=O)c(OC(C)=O)cc21`, the growth inhibition in assay [1] was 1.6%; in assay [2], 0.2%; in assay [3], 3.6%; in assay [4], 9.55%; in assay [5], -2.7%; in assay [6], 14.3%.

As for `COc1cc2cnc3c4ccccc4ccc3c2cc1OC`, the growth inhibition in assay [1] is -48.5%; in assay [2], -18.1%; in assay [3], -1.7%; in assay [4], 4.2%; in assay [5] it was -2.85%; in assay [6], -9.3%.

In the case of `Cc1c(C)c(C)c(CC2(C)CSC2)c(CC2(C)CSC2)c1C`, the growth inhibition in assay [1] is -1.65%; in assay [2], -20.2%; in assay [3] it was -12.6%; in assay [4], 14.6%; in assay [5] it was -41.8%; in assay [6] it was 10.9%.

Turning to `CC1CN(CCCOC(=O)Nc2cccc3ccccc23)CCN1Cc1ccccc1` (configuration not stated), the growth inhibition was 81.2% (active) in assay [1]; 94% (active) in assay [2]; 95.8% (active) in assay [3]; 97.7% (active) in assay [4]; 82% (active) in assay [5]; 95.8% (active) in assay [6].

Consider `Nc1ccc(C(=O)NN2C(=O)C(Cl)C2c2ccc(O)cc2)cc1` (configuration not stated), for which the growth inhibition was -1.75% in assay [1]; -1.45% in assay [2]; -17.2% in assay [3]; -3.05% in assay [4]; 4.8% in assay [5]; -25.6% in assay [6].

As for `COc1ccc2c(c1)SC1=NNC(=O)CN12`, the growth inhibition in assay [1] is -21.6%; in assay [2], -27.6%; in assay [3], -9.45%; in assay [4], -39.1%; in assay [5], -12.2%; in assay [6], -22.9%.

Take `C/C(=N/NC(N)=O)C1C2CC3C(C2Cl)C31` (configuration not stated): the growth inhibition in assay [1] was 21.4%; in assay [2], -15.3%; in assay [3] it was -15.1%; in assay [4], -30.6%; in assay [5], 4.7%; in assay [6] it was -2.4%.

As to `CCOC(=O)[C@H]1Nc2ccc(C)cc2C2c3ccccc3CC21` (some centres not stated), the growth inhibition in assay [1] is -1.5%; in assay [2] it was -28.2%; in assay [3], 3.45%; in assay [4] it was -1.7%; in assay [5], -23.3%; in assay [6], -22.8%.

`CC(C)(C)c1cc2c3c(c1)C(C(F)(F)F)(C(F)(F)F)OS3(=O)(O)OC2(C(F)(F)F)C(F)(F)F`: the growth inhibition in assay [1] is 22.5%; in assay [2], 38.8%; in assay [3], 15.8%; in assay [4], -2.25%; in assay [5], 4.2%; in assay [6], 39%.

`NC(=O)/C(=C(/O)C(=O)O)c1ccnc2ccccc12`: the growth inhibition is 4.85% in assay [1]; -4.8% in assay [2]; 7.35% in assay [3]; -41% in assay [4]; -4.2% in assay [5]; -2.15% in assay [6].

With `COC1(OC)N=C(N)C2(C#N)C(C)=C3NCN(C)N=C3C12C#N` (configuration not stated), the growth inhibition in assay [1] is 8.15%; in assay [2], 3.2%; in assay [3], -44%; in assay [4], -6.7%; in assay [5], -33.8%; in assay [6] it was -51%.

Turning to `Nc1cc(=O)n(-c2ccccc2)[nH]1`, the growth inhibition in assay [1] was -2.05%; in assay [2] it was -10.6%; in assay [3], -6.8%; in assay [4] it was -19.9%; in assay [5], -27.9%; in assay [6], 22%.

On to `CCCCOc1ccc([N+](=O)[O-])cn1`, for which the growth inhibition in assay [1] is 20.8%; in assay [2] it was -14.6%; in assay [3] it was 3.15%; in assay [4], 26.1%; in assay [5] it was -7.6%; in assay [6], 9.15%.

As to `Cc1nc2ccc(Cl)c(Cl)c2s1`, the growth inhibition is 2% in assay [1]; -16.3% in assay [2]; -3% in assay [3]; -26% in assay [4]; 6.65% in assay [5]; -10.4% in assay [6].

Turning to `CN=C(NC)C(c1ccccc1)c1ccccc1`, the growth inhibition in assay [1] was -0.5%; in assay [2] it was -9.7%; in assay [3] it was -5.7%; in assay [4] it was -15.8%; in assay [5] it was -5.8%; in assay [6], -9.3%.

As for `O=C1Nc2c(cccc2-c2ccccc2)C(=O)C1(O)c1ccccc1` (configuration not stated), the growth inhibition in assay [1] is -0.35%; in assay [2], -1.2%; in assay [3] it was -0.6%; in assay [4], -9.8%; in assay [5], -2.6%; in assay [6], -3.95%.

As for `Cc1ccc(S(=O)OC2C3CC4CC(C3)CC2C4)cc1` (configuration not stated), the growth inhibition in assay [1] was 6.65%; in assay [2], 10.3%; in assay [3] it was 0.2%; in assay [4] it was 30.8%; in assay [5], 1.25%; in assay [6] it was 0.75%.

As to `CC(C#N)N(C)c1c([N+](=O)[O-])c(=O)n(C)c(=O)n1C` (configuration not stated), the growth inhibition is -5.85% in assay [1]; -13.3% in assay [2]; -5.4% in assay [3]; -14.9% in assay [4]; -2.7% in assay [5]; -20.7% in assay [6].

As for `Cc1cccc(-n2cccc2)c1`, the growth inhibition in assay [1] is -1.6%; in assay [2], -13.8%; in assay [3], 4.8%; in assay [4], -10.7%; in assay [5], -16.3%; in assay [6], 4.75%.

Consider `CC[N+](C)(CC)CC(O)C[N+]1(C)CC2CCCCC2C1` (configuration not stated), for which the growth inhibition in assay [1] was 13.1%; in assay [2], -1.7%; in assay [3] it was 6.2%; in assay [4], -10.2%; in assay [5], -4.65%; in assay [6], 4.1%.

For `COc1cccc(NC(=S)Nn2c(C)nc3ccccc3c2=O)c1`, the growth inhibition in assay [1] is -25.2%; in assay [2] it was -14%; in assay [3], -17.1%; in assay [4] it was 0.25%; in assay [5], -11.3%; in assay [6], -28.6%.

Take `CC(=O)Nc1ccccc1NOC(=O)c1ccccc1NC(C)=O`: the growth inhibition was -3.1% in assay [1]; -8.9% in assay [2]; 4.45% in assay [3]; 32.7% in assay [4]; 25.1% in assay [5]; 18.1% in assay [6].

As to `Cc1cc([N+](=O)[O-])ccn1`, the growth inhibition in assay [1] is -15.2%; in assay [2], 1.1%; in assay [3] it was -18.1%; in assay [4] it was -4.5%; in assay [5], -6.15%; in assay [6], -9.9%.

For `COc1ccccc1/C=N\NC(C)=O`, the growth inhibition in assay [1] was -9.9%; in assay [2] it was 6.05%; in assay [3], 5.35%; in assay [4], 2.25%; in assay [5], 6.05%; in assay [6], -14.7%.

With `O=C1CN(c2ccccc2)CC(=O)N2Cc3ccccc3CN12`, the growth inhibition was -4.05% in assay [1]; 1.2% in assay [2]; 9.8% in assay [3]; 17.1% in assay [4]; 16.7% in assay [5]; 14.7% in assay [6].

Turning to `Cc1cc2c(=O)cc(-c3ccncc3)oc2c(C(=O)O)c1C`, the growth inhibition in assay [1] was 20.7%; in assay [2], 0.2%; in assay [3], -10.3%; in assay [4], 20.5%; in assay [5], 26.9%; in assay [6], -5.5%.

For the compound `O=C(O)C1(NO)CCCCC1`, the growth inhibition is -6.9% in assay [1]; 6.7% in assay [2]; -11.8% in assay [3]; -9% in assay [4]; -12.6% in assay [5]; -5.4% in assay [6].

On to `COC(=O)NC1C(=O)CCC(=O)C1C(N)=O` (configuration not stated), for which the growth inhibition was -23.4% in assay [1]; -7.65% in assay [2]; -17.4% in assay [3]; -17.5% in assay [4]; -0.3% in assay [5]; -12.4% in assay [6].

In the case of `O=[N+]([O-])c1ccc(F)cc1`, the growth inhibition was -1.3% in assay [1]; 5.25% in assay [2]; 2.3% in assay [3]; -17.4% in assay [4]; 7.15% in assay [5]; 4.75% in assay [6].

Turning to `N#CCCCCCCC(N)=O`, the growth inhibition in assay [1] was 4.4%; in assay [2], -0.9%; in assay [3], 6.4%; in assay [4] it was -1.25%; in assay [5], -5.6%; in assay [6], -16.2%.

As to `O=C(OCCN=c1c2ccccc2ccc2ccccc12)c1cc([N+](=O)[O-])cc([N+](=O)[O-])c1`, the growth inhibition is 13.1% in assay [1]; 4.75% in assay [2]; 34.3% in assay [3]; 21% in assay [4]; 13.6% in assay [5]; 39.8% in assay [6].

In the case of `COC(=O)C(/C(=N\NC(N)=S)C(=O)Nc1ccccc1[N+](=O)[O-])c1cnc2ccccc2n1` (configuration not stated), the growth inhibition in assay [1] is 5%; in assay [2] it was -14.7%; in assay [3], -8.55%; in assay [4], 2.1%; in assay [5] it was -19.1%; in assay [6], -18.7%.

As to `Cn1c2ccccc2c2nc3ccccc3c(Cl)c21`, the growth inhibition in assay [1] was -43.5%; in assay [2] it was -12.8%; in assay [3], -49.9%; in assay [4], -12.9%; in assay [5], -39.9%; in assay [6], -31.9%.

`COC(=O)c1ccc(OC(=O)Nc2ccc(Br)cc2)cc1`: the growth inhibition in assay [1] was 11.3%; in assay [2] it was 26.4%; in assay [3], 27%; in assay [4], -4.2%; in assay [5], 37.2%; in assay [6], 19.9%.
